Measured values as given in ChEMBL document CHEMBL1961873, “Compounds: GSK PKIS; Assays: Nanosyn kinase panel” (2012).

What was measured:
[1] = target: Rho-associated protein kinase 1 (Homo sapiens) (UniProt Q13464); settings: at 1 µM;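 further: reported values are mean percent inhibition of ROCK1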
[2] = target: Rho-associated protein kinase 2 (Homo sapiens) (UniProt O75116); settings: at 0.1 µM
[3] = target: Rho-associated protein kinase 2 (Homo sapiens) (UniProt O75116); settings: at 1 µM
[4] = target: Ribosomal protein S6 kinase alpha-1 (Homo sapiens) (UniProt Q15418); settings: at 0.1 µM
[5] = target: Ribosomal protein S6 kinase alpha-1 (Homo sapiens) (UniProt Q15418); settings: at 1 µM
[6] = target: Ribosomal protein S6 kinase alpha-3 (Homo sapiens) (UniProt P51812); settings: at 0.1 µM
[7] = target: Ribosomal protein S6 kinase alpha-3 (Homo sapiens) (UniProt P51812); settings: at 1 µM
[8] = target: Ribosomal protein S6 kinase alpha-2 (Homo sapiens) (UniProt Q15349); settings: at 0.1 µM
[9] = target: Ribosomal protein S6 kinase alpha-2 (Homo sapiens) (UniProt Q15349); settings: at 1 µM
[10] = target: Ribosomal protein S6 kinase alpha-6 (Homo sapiens) (UniProt Q9UK32); settings: at 0.1 µM
Sequence of Ribosomal protein S6 kinase alpha-6 (Homo sapiens) (Q9UK32 whole entry): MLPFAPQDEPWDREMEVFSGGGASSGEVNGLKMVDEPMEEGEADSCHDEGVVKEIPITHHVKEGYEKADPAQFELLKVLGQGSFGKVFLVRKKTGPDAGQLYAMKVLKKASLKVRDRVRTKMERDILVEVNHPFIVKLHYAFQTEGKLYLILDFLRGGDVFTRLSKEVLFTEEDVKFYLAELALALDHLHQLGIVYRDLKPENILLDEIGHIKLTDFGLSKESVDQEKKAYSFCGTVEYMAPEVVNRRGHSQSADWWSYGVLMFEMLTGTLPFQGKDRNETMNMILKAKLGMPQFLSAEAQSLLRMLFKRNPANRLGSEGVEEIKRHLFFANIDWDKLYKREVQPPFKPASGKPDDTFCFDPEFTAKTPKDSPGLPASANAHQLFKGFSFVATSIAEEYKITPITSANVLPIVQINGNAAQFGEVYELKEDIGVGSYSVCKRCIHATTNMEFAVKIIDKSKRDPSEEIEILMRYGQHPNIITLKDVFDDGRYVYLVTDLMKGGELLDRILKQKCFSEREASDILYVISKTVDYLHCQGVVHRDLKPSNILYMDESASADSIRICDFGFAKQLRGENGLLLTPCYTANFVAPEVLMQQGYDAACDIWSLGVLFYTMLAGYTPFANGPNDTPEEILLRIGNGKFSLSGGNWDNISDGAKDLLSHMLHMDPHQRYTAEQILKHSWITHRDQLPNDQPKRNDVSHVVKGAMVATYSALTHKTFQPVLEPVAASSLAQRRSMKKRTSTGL

[11] = target: Ribosomal protein S6 kinase alpha-6 (Homo sapiens) (UniProt Q9UK32); settings: at 1 µM
[12] = target: T1, Serine/threonine-protein kinase Sgk1 (Homo sapiens) (UniProt O00141); settings: at 0.1 µM
T1 sequence (whole entry): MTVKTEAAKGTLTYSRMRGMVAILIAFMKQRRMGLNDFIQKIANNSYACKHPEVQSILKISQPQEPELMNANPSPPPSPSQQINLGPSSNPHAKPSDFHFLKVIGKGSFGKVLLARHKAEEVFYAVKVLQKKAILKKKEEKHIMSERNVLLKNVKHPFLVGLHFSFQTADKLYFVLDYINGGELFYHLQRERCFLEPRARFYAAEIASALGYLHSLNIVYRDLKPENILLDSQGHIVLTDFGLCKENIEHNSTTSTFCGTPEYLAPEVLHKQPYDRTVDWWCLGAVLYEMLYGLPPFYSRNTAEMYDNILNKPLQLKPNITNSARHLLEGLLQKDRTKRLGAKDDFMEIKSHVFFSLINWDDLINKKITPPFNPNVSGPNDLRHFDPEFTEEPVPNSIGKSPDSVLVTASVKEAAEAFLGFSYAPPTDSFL

[13] = target: T1, Serine/threonine-protein kinase Sgk1 (Homo sapiens); settings: at 1 µM
[14] = target: T2, Serine/threonine-protein kinase Sgk2 (Homo sapiens) (UniProt Q9HBY8); settings: at 0.1 µM
T2 sequence (whole entry): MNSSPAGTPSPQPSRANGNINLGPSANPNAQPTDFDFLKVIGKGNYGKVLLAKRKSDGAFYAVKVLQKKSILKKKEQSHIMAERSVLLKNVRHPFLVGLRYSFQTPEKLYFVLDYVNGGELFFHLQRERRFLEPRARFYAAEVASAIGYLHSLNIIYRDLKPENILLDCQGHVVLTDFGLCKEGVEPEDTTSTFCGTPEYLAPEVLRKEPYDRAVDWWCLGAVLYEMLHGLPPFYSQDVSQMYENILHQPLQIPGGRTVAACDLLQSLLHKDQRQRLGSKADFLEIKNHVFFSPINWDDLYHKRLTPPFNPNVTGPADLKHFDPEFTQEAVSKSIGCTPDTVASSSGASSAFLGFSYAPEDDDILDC

[15] = target: T2, Serine/threonine-protein kinase Sgk2 (Homo sapiens); settings: at 1 µM
[16] = target: T3, Serine/threonine-protein kinase Sgk3 (Homo sapiens) (UniProt Q96BR1); settings: at 0.1 µM
T3 sequence (whole entry): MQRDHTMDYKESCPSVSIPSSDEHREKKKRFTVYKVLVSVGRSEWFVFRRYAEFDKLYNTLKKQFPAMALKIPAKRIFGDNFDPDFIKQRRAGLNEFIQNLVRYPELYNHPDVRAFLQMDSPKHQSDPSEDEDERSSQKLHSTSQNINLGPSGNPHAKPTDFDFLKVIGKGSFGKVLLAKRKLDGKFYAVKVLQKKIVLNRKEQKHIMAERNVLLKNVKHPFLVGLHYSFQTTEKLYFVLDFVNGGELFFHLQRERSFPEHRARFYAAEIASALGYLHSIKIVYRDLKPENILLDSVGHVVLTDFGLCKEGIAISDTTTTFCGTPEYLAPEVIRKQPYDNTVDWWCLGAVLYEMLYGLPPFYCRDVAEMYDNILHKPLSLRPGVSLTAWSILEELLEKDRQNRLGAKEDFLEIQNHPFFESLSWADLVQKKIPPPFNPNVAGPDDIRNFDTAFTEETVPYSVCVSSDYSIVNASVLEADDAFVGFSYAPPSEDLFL

[17] = target: T3, Serine/threonine-protein kinase Sgk3 (Homo sapiens); settings: at 1 µM
[18] = target: 5'-AMP-activated protein kinase catalytic subunit alpha-1 (Homo sapiens) (UniProt Q13131); settings: at 0.1 µM
Sequence of 5'-AMP-activated protein kinase catalytic subunit alpha-1 (Homo sapiens) (Q13131 whole entry, looked up): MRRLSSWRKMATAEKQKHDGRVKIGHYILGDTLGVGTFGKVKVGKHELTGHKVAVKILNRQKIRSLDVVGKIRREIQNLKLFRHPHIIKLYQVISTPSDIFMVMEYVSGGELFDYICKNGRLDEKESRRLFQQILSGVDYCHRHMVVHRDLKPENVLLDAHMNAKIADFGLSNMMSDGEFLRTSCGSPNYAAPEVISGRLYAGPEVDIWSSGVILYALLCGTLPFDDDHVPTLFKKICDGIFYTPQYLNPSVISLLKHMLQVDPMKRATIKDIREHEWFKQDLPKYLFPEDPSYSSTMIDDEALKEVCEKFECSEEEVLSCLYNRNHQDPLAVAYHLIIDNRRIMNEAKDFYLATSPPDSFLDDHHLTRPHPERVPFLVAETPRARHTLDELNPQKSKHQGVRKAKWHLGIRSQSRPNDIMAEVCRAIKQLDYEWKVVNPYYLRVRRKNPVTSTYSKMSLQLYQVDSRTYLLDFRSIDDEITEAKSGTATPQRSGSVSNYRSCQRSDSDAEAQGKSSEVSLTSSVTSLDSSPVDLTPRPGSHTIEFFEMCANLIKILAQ

[19] = target: 5'-AMP-activated protein kinase catalytic subunit alpha-1 (Homo sapiens) (UniProt Q13131); settings: at 1 µM
[20] = target: 5'-AMP-activated protein kinase catalytic subunit alpha-2 (Homo sapiens) (UniProt P54646); settings: at 0.1 µM;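 further: mean inhibition measured on the AMPK complex of alpha2, beta1 and gamma1 subunits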
Sequence of 5'-AMP-activated protein kinase catalytic subunit alpha-2 (Homo sapiens) (P54646 whole entry, looked up): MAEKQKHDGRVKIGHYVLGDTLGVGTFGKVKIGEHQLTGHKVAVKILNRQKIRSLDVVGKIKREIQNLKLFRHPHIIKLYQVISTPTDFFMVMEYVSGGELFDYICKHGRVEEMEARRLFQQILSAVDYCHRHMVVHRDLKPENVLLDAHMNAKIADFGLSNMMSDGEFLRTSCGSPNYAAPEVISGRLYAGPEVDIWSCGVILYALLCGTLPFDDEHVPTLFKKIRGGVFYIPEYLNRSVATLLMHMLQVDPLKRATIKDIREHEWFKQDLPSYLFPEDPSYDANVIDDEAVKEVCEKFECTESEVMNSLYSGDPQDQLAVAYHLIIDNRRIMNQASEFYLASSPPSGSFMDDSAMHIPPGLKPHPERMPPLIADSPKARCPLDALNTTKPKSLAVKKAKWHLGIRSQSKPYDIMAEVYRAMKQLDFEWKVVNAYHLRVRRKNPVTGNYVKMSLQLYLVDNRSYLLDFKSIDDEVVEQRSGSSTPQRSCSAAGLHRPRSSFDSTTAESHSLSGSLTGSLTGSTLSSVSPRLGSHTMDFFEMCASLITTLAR

Sequence of Rho-associated protein kinase 2 (Homo sapiens) (O75116 whole entry, looked up): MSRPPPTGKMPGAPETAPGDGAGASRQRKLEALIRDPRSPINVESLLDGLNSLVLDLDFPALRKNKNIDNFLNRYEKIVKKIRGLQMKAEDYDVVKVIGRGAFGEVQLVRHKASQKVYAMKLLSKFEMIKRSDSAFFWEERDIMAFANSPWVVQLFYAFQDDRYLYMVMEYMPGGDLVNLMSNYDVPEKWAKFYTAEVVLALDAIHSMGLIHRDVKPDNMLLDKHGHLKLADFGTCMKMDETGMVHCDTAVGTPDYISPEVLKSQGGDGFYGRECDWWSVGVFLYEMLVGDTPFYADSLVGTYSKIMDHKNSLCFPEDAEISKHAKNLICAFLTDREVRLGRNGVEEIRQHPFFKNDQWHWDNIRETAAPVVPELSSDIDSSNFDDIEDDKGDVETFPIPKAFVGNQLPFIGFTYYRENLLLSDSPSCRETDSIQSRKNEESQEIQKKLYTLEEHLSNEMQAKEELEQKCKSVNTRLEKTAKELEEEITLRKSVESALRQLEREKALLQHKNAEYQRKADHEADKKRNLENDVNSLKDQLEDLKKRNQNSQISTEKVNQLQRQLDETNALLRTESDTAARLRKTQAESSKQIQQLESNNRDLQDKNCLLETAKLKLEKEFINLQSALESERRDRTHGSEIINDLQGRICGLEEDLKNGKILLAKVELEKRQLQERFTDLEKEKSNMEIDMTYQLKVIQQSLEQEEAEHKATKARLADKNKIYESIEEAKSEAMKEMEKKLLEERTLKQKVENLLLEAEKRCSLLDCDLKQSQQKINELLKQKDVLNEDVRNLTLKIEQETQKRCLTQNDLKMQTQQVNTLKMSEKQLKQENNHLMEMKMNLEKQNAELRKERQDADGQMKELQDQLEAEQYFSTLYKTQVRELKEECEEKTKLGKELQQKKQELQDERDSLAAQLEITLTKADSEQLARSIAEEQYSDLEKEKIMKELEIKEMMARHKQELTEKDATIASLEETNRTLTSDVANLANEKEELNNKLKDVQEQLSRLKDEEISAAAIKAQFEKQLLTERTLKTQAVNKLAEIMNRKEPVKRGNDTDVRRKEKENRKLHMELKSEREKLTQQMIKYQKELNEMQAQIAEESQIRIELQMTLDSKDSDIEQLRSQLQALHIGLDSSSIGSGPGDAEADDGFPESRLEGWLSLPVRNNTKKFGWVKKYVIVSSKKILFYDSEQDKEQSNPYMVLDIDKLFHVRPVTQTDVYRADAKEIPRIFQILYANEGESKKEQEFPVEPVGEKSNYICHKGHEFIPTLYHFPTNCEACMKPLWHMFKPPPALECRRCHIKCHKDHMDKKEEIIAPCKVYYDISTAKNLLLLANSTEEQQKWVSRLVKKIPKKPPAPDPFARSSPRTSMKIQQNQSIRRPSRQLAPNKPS
Sequence of Rho-associated protein kinase 1 (Homo sapiens) (Q13464 2-1354 limits assumed): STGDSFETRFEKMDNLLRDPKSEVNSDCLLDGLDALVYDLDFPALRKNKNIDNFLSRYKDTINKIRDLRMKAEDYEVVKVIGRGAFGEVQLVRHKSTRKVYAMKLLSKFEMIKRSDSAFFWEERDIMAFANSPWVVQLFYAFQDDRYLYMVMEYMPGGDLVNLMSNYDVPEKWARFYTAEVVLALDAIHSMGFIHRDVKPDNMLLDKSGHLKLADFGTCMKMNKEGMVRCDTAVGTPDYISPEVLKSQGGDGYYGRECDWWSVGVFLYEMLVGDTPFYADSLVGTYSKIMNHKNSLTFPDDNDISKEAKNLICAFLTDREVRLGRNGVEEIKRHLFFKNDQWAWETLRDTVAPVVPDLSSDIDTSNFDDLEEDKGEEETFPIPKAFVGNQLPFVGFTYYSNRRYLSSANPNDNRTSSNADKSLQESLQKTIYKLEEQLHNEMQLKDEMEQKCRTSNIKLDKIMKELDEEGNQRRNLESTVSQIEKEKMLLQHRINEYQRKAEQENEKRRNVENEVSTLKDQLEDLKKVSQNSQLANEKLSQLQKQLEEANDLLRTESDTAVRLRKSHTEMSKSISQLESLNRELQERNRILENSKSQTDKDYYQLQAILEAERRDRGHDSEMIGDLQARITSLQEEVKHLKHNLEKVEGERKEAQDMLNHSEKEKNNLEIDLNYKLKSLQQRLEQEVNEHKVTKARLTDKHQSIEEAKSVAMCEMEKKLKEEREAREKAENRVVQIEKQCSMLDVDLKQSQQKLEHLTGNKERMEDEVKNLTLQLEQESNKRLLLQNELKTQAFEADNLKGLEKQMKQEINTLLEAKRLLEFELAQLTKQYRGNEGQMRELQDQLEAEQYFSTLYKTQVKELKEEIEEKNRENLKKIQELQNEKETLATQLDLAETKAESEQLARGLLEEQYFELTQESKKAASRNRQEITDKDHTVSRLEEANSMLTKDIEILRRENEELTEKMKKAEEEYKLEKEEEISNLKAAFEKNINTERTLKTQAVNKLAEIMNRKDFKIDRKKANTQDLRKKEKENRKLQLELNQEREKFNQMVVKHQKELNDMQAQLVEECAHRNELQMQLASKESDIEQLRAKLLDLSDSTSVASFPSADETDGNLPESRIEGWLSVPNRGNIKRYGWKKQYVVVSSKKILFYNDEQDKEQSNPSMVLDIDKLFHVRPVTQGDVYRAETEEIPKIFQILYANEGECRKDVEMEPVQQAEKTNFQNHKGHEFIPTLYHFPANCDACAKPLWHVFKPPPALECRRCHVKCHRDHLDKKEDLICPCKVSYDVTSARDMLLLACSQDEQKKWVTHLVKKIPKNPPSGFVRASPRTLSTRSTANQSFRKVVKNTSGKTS

Row | SMILES | inhibition [1] | inhibition [2] | inhibition [3] | inhibition [4] | inhibition [5] | inhibition [6] | inhibition [7] | inhibition [8] | inhibition [9] | inhibition [10] | inhibition [11] | inhibition [12] | inhibition [13] | inhibition [14] | inhibition [15] | inhibition [16] | inhibition [17] | inhibition [18] | inhibition [19] | inhibition [20]
1 | Cc1cc(-c2ccco2)cc(C)c1/C=C/c1cncc(-c2nn[nH]n2)c1 | 1.58% | 0.76% | 1.41% | 0.75% | 1.35% | 0.67% | 0.7% | 1.44% | 0.92% | -0.24% | -0.53% | 2.78% | 0.73% | -0.62% | -1.7% | -0.03% | -0.92% | 0.43% | 1.33% | 0.25%
2 | CCn1c(-c2nonc2N)nc2c(C#CC(C)(C)O)nc(O[C@@H](CN)c3ccccc3)cc21 | 51.7% | 11.5% | 59.4% | 19.1% | 71.6% | 18% | 69.5% | 15.4% | 69.9% | 4.01% | 23.4% | 4% | 34.2% | 5.31% | 3.43% | 64.9% | 94.2% | 79.2% | 88.1% | 24.6%
3 | COc1cccc(COc2cc(-n3cnc4ccccc43)sc2C(N)=O)c1 | -0.3% | -0.06% | 0.84% | 0.37% | 0.21% | 0.89% | -1.45% | -0.15% | 1.4% | 1.09% | 2.04% | 3.04% | 0.63% | -0.02% | -0.45% | -1.95% | -0.21% | 0.92% | 2.35% | -0.66%
4 | CCn1c(-c2nonc2N)nc2c(C#CCN)ncc(OCCCN)c21 | 48.7% | 10.6% | 53.7% | 20.1% | 68.3% | 24.4% | 72.9% | 7.65% | 48.5% | 1.06% | 15.3% | 1.23% | 5.38% | -0.28% | 8.17% | 5.66% | 40.1% | 0.48% | 4.78% | 2.63%
5 | COc1cccc(-n2ncc3c(N/N=C/c4ccncc4)ncnc32)c1 | 9.67% | 4.97% | 19.4% | 3.51% | 7.17% | 1.43% | 4.26% | 2.35% | 4.92% | 2.25% | 4.33% | 6.01% | 16.1% | 4.49% | 11.9% | 5.19% | 6.6% | 2.59% | 9.15% | 2.26%
6 | COc1cc(C=NNc2ncnc3c2cnn3Cc2ccccc2)ccc1O | 5.87% | -0.21% | 1.36% | 1.68% | 3.82% | 1.86% | 3.94% | -0.6% | 1.82% | -1.29% | 2.26% | -3.31% | 3.11% | -3% | -2.21% | -2.5% | -0.29% | -1.23% | -0.19% | -2.17%
7 | Fc1ccc(-c2ncn(C3CCNCC3)c2-c2ccnc(Oc3ccccc3)n2)cc1 | 1.62% | -0.24% | 0.28% | -0.66% | -0.32% | -1.31% | -1.67% | 1.35% | 0.51% | -0.22% | -1.23% | 0.46% | 0.24% | 0.49% | 2.09% | 0.78% | 2.18% | 2.1% | 0.47% | 2.07%
8 | NS(=O)(=O)c1ccc(-c2ccc3c(NC(=O)C4CC4)n[nH]c3c2)cc1 | 2.34% | 0.8% | 1.01% | 1.47% | 0.59% | 0.4% | 1.28% | 0.45% | 2.46% | 1.52% | 3.54% | 0.35% | 14.6% | -0.5% | 3.35% | -0.5% | -1.93% | 2.61% | 2.22% | -0.68%
9 | CCn1c(-c2nonc2N)nc2c(C#CC(C)(C)O)ncc(OCC3CCNCC3)c21 | 13.7% | 6.21% | 27.5% | 4.34% | 19.9% | 4.16% | 19% | 2.47% | 7.78% | 2.29% | 7.82% | 5.12% | 10.5% | 2.67% | 8.07% | 21.6% | 67.4% | 13.8% | 51.9% | 3.32%
10 | COc1cc2c(cc1Nc1nc(Nc3ccsc3C(N)=O)c3cc[nH]c3n1)N(C(=O)CN(C)C)CCC2 | 26.1% | 3.13% | 23.2% | 7.13% | 34.8% | -6.28% | -1.3% | 0.29% | 7.85% | 0.38% | 16.4% | 3.82% | 2.11% | 2.89% | 2.84% | -0.08% | -0.04% | 1.03% | -0.4% | 0.93%
11 | NS(=O)(=O)c1ccc(N/C=C2\C(=O)Nc3ccc4ncsc4c32)cc1 | 33% | 12% | 47.5% | 4.22% | 31.3% | 6.13% | 36% | 16.5% | 66.1% | 12.6% | 59.9% | 9.85% | 47.5% | 4.72% | 18.4% | 3.8% | 10.2% | 21.1% | 59.9% | 14.4%
12 | Nc1nonc1-c1nc2cnccc2n1C1CCCCC1 | 78.4% | 42.4% | 83.4% | 52.1% | 86.4% | 40.9% | 81.4% | 70% | 92.6% | 6.78% | 30.9% | 1.2% | 13.2% | 5.9% | 40.5% | 7.01% | 41.7% | 0.66% | 5.36% | -0.2%
13 | NC(=O)c1sc(-n2cnc3cc(C(F)(F)F)ccc32)cc1OCc1ccccc1Br | 0.79% | 0.92% | 1.05% | 1.6% | 2.97% | 3.26% | 3.31% | 2.33% | 1.83% | 1.36% | 1.95% | 1.54% | 2.43% | 0.68% | -0.08% | -0.31% | 4.18% | 2.29% | 2.17% | 2.18%
14 | CCn1c(-c2nonc2N)nc2c(C#CC(C)(C)O)ncc(OC[C@@H]3CCCN3)c21 | 12.4% | -0.51% | 10% | -0.68% | 23.3% | 3.35% | 24.9% | 2.02% | 13.3% | -0.15% | 8.09% | 1.28% | 2.09% | 3.27% | 2.29% | 12.7% | 47.4% | 6% | 39.3% | 0.91%
